The source made the active and inactive calls.
Experiments:
Albumin (Bos taurus) = Albumin (Bos taurus) (UniProt P02769); assay: bovine serum albumin binders on microarray, profiling panel, artefact control for SMM control protein annotation, biochemical, small-molecule microarray, Alexa647 label, 635/667 nm fluorescence (AID 1118); details: BSA-A647 binding, fluorescence 635 nm, higher = more signal;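 also: score merges 667 nm emission intensity and signal-to-noise per printed compound spot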
[1] = small-molecule microarray binders of probe aXIP, primary screen, biochemical, NeuroSMM set, 635/667 nm fluorescence (AID 1119); details: higher = more signal, called active from +8 up or from −8 down;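 also: probe is the protein aXip251-270 applied at 1 µg/mL to compound-printed slides; binding of probe to printed compounds measured as 667 nm fluorescence plus signal to noise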
[2] = small-molecule binders of probe aNOTCH3, primary screen, biochemical, small-molecule microarray, 635/667 nm fluorescence (AID 1120); details: higher = more signal;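 also: probe is a biotin-tagged antibody raised against NOTCH3 rather than NOTCH3 protein; score merges spot fluorescence near 667 nm with spot signal to noise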
[3] = small-molecule binders of probe aNOTCH2, primary screen, biochemical, small-molecule microarray, 635/667 nm fluorescence (AID 1121); details: higher = more signal;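 also: score merges feature fluorescence read at 667 nm with its signal to noise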
[4] = target: Carbonic anhydrase 2 (Homo sapiens) (UniProt P00918); assay: CAII small-molecule binders, profiling panel, biochemical, small-molecule microarray, Alexa647-labelled CAII (AID 1122); details: CAII-A647 binding fluorescence, higher = more signal
[5] = COS7 lysate on small-molecule microarray, probe aHis, 635 nm (AID 1123); details: COS7 cell lysate, fluorescence, higher = more signal;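 also: z-score combines 667nm fluorescence intensity with signal-to-noise per printed compound spot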
[6] = compound binding in COS7 lysate, probe aLAP1, primary screen, cell lysate, small-molecule microarray (AID 1124); details: probe aLAP1, fluorescence, higher = more signal;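 also: lysate comes from COS7 cells expressing LAP1 and is applied at 0.3 µg/mL; score merges spot fluorescence near 667 nm with signal-to-noise over triplicate slides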
Sam68 (KHDRBS1) = assay: Sam68 small-molecule binders, primary screen, biochemical, small-molecule microarray, 635 nm fluorescence (AID 1125); details: small-molecule microarray binding, higher = more signal;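 also: score merges 667 nm channel intensity with signal to noise over triplicate slides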
[7] = tested on: Chordin-like protein 2 (CHRDL2); assay: CHRDL2 small-molecule binders, primary screen, biochemical, small-molecule microarray, 635 nm fluorescence (AID 1126); details: small-molecule microarray binding, fluorescence 635 nm; higher = more signal;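 also: printed compound slides probed with Chrdl2 protein at 4 µg/mL for 1 h at 4 C; score merges 667 nm emission intensity with signal to noise over three replicate slides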
[8] = target: Concanavalin-A (Canavalia ensiformis) (UniProt P02866); assay: ConA small-molecule binders, primary screen, artefact control for SMM control protein annotation, biochemical, small-molecule microarray, Alexa647 label, 635 nm (AID 1127); details: ConA-A647 binding fluorescence, higher = more signal;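 also: z combines 667 nm emission intensity with signal-to-noise across three replicate slides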
[9] = anti-His antibody binders, primary screen, artefact control for SMM control protein annotation, biochemical, small-molecule microarray, 635 nm fluorescence (AID 1128); details: anti-His Alexa647 antibody binding, higher = more signal;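 also: score merges feature fluorescence with signal-to-noise for each printed compound spot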
[10] = tested on: Human papillomavirus type 1a E7 protein (residues 1-88); assay: HPV1a E7 small-molecule binders, primary screen, biochemical, small-molecule microarray, residues 1-88, 635 nm (AID 1129); details: small-molecule microarray binding, fluorescence 635 nm; higher = more signal
[11] = target: Focal adhesion kinase 1 (Homo sapiens) (UniProt Q05397); assay: small-molecule microarray binders of FAK, primary screen, biochemical, 635/667 nm fluorescence, BSA, DTT (AID 1130); details: PTK2 binding, 635 nm fluorescence, higher = more signal;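 also: composite of spot emission at 667 nm and signal to noise over triplicate slides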
[12] = tested on: Fibrinogen (Alexa647-labelled); assay: fibrinogen binders on compound microarrays, profiling panel, artefact control for SMM control-protein annotation, biochemical, small-molecule microarray, 635/667 nm fluorescence (AID 1131); details: fibrinogen-A647 binding fluorescence, higher = more signal;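 also: z-score merges 667 nm fluorescence with per-spot signal-to-noise over triplicate slides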
[13] = target: Follistatin (Homo sapiens) (UniProt P19883); assay: follistatin binders on small-molecule microarrays, primary screen, biochemical, small-molecule microarray, 635/667 nm fluorescence (AID 1132); details: FST binding, 635 nm fluorescence, higher = more signal
[14] = target: Fibroblast growth factor 2 (Homo sapiens) (UniProt P09038); assay: FGF2 binders on small-molecule microarrays, primary screen, biochemical, small-molecule microarray, 635/667 nm fluorescence (AID 1133); details: small-molecule microarray binding, FGF2, fluorescence 635/667; higher = more signal
[15] = mitochondrial membrane potential change in A549 cells, profiling panel, cell-based, JC-1 fluorescence, basal, 24 h, 100 nL (AID 1138); details: higher = more signal;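 also: A549 lung adenocarcinoma cells under basal conditions with no added stimulus; test concentration not given here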
Lefty1 = Lefty1 binders on small-molecule microarrays, primary screen, biochemical, small-molecule microarray, 635/667 nm fluorescence (AID 1139); details: small-molecule microarray binding, fluorescence 635/667; higher = more signal
[16] = tested on: wheat germ agglutinin (Triticum aestivum), Alexa647-labelled; assay: wheat germ agglutinin binders on compound microarrays, profiling panel, artefact control for SMM control-protein annotation, biochemical, small-molecule microarray, 635/667 nm fluorescence (AID 1140); details: WGA-A647 binding, 635 nm fluorescence, higher = more signal;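 also: score merges 667 nm feature emission with signal to noise over triplicate slides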
[17] = target: Luciferin 4-monooxygenase (Photinus pyralis) (UniProt P08659); assay: firefly luciferase enzyme inhibitors, primary screen, biochemical, luminescence, purified enzyme, 2006 set (AID 1141); details: SteadyGlo luminescence, 30 min, higher = more signal, called active from +8 up or from −8 down;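 also: cell-free assay with purified firefly luciferase at 100 ng per well in PBS; test concentration not given here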
Chain of Luciferin 4-monooxygenase (Photinus pyralis) (P08659 whole entry, looked up): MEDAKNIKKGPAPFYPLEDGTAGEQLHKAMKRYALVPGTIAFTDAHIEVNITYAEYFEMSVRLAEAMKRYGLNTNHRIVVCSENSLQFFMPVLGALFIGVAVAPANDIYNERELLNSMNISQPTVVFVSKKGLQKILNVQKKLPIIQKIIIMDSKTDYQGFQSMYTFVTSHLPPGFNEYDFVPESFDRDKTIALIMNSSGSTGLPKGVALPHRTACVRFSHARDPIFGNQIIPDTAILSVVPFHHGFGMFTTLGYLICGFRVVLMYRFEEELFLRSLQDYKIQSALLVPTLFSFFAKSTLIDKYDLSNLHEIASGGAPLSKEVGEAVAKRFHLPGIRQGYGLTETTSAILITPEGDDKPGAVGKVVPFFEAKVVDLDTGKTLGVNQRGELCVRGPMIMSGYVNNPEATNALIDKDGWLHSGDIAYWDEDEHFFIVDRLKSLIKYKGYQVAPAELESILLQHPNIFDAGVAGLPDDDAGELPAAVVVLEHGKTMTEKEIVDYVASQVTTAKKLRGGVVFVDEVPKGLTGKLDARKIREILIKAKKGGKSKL

Chain of Focal adhesion kinase 1 (Homo sapiens) (Q05397 whole entry, looked up): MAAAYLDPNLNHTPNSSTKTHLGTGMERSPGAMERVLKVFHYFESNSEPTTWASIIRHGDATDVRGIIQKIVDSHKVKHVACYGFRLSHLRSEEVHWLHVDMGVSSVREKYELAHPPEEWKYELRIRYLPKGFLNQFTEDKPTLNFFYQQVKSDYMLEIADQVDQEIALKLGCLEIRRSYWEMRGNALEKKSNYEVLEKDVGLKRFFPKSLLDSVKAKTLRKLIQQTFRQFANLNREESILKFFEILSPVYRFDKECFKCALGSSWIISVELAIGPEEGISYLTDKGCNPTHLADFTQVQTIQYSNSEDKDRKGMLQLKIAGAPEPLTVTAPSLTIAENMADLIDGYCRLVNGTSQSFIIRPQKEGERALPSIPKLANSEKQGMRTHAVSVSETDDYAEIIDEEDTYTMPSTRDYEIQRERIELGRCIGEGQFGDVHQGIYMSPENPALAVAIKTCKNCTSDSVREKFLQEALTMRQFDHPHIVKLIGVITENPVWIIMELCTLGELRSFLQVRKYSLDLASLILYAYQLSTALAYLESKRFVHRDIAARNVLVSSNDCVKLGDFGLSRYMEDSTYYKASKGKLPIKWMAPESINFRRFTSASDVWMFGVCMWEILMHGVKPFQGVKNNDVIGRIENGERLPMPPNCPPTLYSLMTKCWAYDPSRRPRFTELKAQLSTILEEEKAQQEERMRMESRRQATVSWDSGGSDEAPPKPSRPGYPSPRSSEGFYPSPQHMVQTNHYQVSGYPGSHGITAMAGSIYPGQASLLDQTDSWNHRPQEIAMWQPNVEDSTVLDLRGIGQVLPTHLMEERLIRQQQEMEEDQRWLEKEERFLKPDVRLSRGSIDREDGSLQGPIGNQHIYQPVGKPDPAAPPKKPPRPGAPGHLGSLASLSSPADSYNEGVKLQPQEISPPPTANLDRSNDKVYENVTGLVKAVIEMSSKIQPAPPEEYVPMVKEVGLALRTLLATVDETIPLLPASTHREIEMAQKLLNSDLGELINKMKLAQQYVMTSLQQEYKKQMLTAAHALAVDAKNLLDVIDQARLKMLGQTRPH
Chain of Concanavalin-A (Canavalia ensiformis) (P02866 whole entry, looked up): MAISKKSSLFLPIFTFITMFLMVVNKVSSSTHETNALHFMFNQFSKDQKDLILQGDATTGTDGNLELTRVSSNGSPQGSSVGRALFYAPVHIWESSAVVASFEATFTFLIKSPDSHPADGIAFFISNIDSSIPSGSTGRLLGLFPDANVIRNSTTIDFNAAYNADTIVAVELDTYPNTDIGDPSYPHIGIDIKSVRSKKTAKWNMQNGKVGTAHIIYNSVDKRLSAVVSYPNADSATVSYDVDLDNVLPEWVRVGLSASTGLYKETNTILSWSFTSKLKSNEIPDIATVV
Chain of Albumin (Bos taurus) (P02769 whole entry, looked up): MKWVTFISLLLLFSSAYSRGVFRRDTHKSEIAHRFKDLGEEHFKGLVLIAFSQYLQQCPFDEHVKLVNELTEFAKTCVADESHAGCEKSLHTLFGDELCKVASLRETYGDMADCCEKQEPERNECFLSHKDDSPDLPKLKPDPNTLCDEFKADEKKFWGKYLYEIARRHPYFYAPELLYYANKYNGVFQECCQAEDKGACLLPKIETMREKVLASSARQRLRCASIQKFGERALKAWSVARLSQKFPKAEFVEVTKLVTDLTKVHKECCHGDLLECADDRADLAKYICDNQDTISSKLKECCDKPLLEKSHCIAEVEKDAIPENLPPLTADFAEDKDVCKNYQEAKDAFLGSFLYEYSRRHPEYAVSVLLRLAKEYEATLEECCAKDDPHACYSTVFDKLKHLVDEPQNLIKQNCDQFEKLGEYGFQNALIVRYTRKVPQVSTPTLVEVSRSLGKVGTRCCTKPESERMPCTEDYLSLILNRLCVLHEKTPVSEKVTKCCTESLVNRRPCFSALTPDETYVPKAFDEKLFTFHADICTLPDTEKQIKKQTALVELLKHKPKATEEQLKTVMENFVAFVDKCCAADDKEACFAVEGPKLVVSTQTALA
Chain of Follistatin (Homo sapiens) (P19883 whole entry, looked up): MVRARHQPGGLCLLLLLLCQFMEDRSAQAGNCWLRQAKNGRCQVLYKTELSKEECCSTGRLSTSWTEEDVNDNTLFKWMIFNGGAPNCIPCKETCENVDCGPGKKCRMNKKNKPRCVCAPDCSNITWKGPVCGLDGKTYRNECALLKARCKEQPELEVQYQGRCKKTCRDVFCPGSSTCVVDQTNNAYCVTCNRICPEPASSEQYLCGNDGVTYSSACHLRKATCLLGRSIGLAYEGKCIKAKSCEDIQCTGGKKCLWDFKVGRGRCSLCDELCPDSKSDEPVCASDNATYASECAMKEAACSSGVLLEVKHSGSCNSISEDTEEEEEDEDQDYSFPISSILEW
Chain of Fibroblast growth factor 2 (Homo sapiens) (P09038 whole entry, looked up): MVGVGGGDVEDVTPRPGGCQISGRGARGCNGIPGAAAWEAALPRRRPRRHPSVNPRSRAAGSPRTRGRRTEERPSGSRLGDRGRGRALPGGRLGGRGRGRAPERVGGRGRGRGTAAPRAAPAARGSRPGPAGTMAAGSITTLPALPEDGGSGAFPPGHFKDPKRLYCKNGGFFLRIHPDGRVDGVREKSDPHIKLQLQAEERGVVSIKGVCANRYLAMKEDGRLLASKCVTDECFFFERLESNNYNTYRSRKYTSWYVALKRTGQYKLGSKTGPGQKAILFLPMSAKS

Row | SMILES | composite z-score (Albumin (Bos taurus)) | composite Z-score [1] | composite z-score [2] | composite z-score [3] | composite z-score [4] | composite z-score [5] | composite z-score [6] | composite z-score (Sam68 (KHDRBS1)) | composite z-score [7] | composite z-score [8] | composite z-score [9] | composite z-score [10] | composite z-score [11] | composite z-score [12] | composite z-score [13] | composite z-score [14] | z-score [15] | composite z-score (Lefty1) | composite z-score [16] | z-score [17]
1 | CCOC(=O)[C@H](CC(C)C)NC(=O)CCC1CC(OC(=O)NCCc2ccc(F)cc2)CC2(CCCC(COC(=O)NCCCN3CCCC3=O)O2)O1 (stereo not given in full) | 0.353 | 0.0886 (inactive) | -0.179 | -0.0839 | 0.325 | 0.619 | 0.16 | 0.883 | 0.473 | 0.0423 | 0.969 | 0.635 | 0.0501 | 0.958 | 1.25 | 0.304 | -0.114 | 0.766 | 0.205 | 0.564 (inactive)
2 | CCN1C(=O)[C@H]2[C@H]3[C@H](O)[C@H](O)CC(=NO[C@@H]4O[C@H](CO)[C@@H](O)[C@H](O)[C@H]4O)[C@H]3CC[C@H]2C1=O | -0.0203 | 0.121 (inactive) | -0.0783 | -0.148 | -0.0497 | -0.0296 | 0.212 | -0.305 | 0.43 | 0.634 | 0.0595 | 0.512 | 0.026 | 0.16 | 0.442 | 0.922 | -0.8 | 0.467 | 0.0622 | 0.217 (inactive)
3 | COC(=O)CC=C[C@@H](C)[C@@H](C=NOC[C@@H](C)[C@H](OCc1ccccc1)C(C)C)OC | -0.469 | -0.235 (inactive) | -0.0647 | -0.124 | -0.12 | 0.266 | -0.61 | 0.447 | 0.386 | 0.102 | 1.86 | -0.0858 | 0.0285 | -0.211 | 0.088 | 0.323 | -1.01 | 0.419 | -0.307 | -0.698 (inactive)
4 | CCN1C(=O)[C@H]2[C@H]3[C@H](O)[C@H](O)CC(=NNC(=O)OCc4ccccc4)[C@H]3CC[C@H]2C1=O | 0.185 | -0.431 (inactive) | 0.0145 | -0.129 | -0.0576 | 0.0949 | -0.198 | -0.813 | -0.0255 | 0.514 | 0.0371 | -0.601 | -0.117 | 0.0307 | -0.238 | 0.215 | -0.538 | 0.235 | 0.136 | 0.69 (inactive)
5 | CC(=O)OC[C@H]1O[C@H](CC=NO[C@@H](C)c2cn([C@H](CO)Cc3ccccc3)nn2)C=C[C@@H]1OC(C)=O | 0.447 | 0.0225 (inactive) | 0.0517 | -0.0798 | 0.342 | 1.34 | 0.0198 | 0.987 | 0.394 | 0.506 | -0.0515 | 0.656 | -0.0806 | 0.827 | 0.679 | 0.45 | -1.56 | 1.05 | 0.233 | 1.36 (inactive)
6 | CCN1C(=O)[C@H]2[C@H]3[C@H](O)[C@H](O)CC(=NOCC=C(C)CCC=C(C)C)[C@@H]3CC[C@H]2C1=O | 0.44 | -0.496 (inactive) | 0.144 | -0.118 | 0.0577 | 0.162 | 0.39 | 1.25 | 1.39 | 0.13 | 0.521 | 0.344 | -0.0746 | 0.493 | 1.31 | 1.01 | -0.717 | 1.23 | -0.207 | 0.146 (inactive)
7 | CCOC(=O)[C@H](Cc1ccccc1)NC(=O)CCC1CC(OC(=O)NCc2cccc3ccccc23)CC2(CCCC(COC(=O)NCCOc3ccccc3)O2)O1 (stereo not given in full) | 0.0423 | 0.19 (inactive) | -0.16 | -0.0859 | 0.391 | 1.05 | 0.132 | 1.24 | 0.439 | 1.12 | 1.39 | 1.01 | 0.227 | 0.725 | 0.485 | 0.279 | -0.16 | 0.573 | 0.268 | 1.13 (inactive)
8 | CCN1C(=O)[C@H]2[C@H]3[C@H](O)[C@H](O)CC(=NNC(=O)OCc4ccccc4)[C@@H]3CC[C@H]2C1=O | 0.489 | -0.45 (inactive) | -0.0647 | -0.14 | -0.289 | 0.917 | -0.314 | -0.327 | -0.0079 | 0.145 | 0.545 | -0.513 | -0.116 | 0.315 | 0.0633 | -0.0789 | 0.207 | 0.066 | 0.128 | 0.248 (inactive)
9 | Cc1ccc2[nH]c3nc(CCCn4ccnc4-c4ccccc4)nnc3c2c1 | 0.414 | -0.375 (inactive) | 0.079 | -0.176 | 0.465 | 0.656 | 0.0559 | 1.05 | 0.763 | 1.1 | 0.663 | 1.08 | 0.0863 | 0.826 | 0.757 | 1.19 | 0.524 | 0.802 | 0.676 | 0.36 (inactive)
10 | C#CCCCON=C1C[C@@H](O)[C@@H](O)[C@@H]2[C@@H]3C(=O)N(C4CCCCC4)C(=O)[C@@H]3CC[C@@H]12 | 0.42 | 0.0436 (inactive) | -0.11 | -0.129 | 0.621 | 0.65 | 0.172 | -0.513 | 0.422 | 0.335 | 0.16 | 0.256 | 0.394 | 0.486 | 0.513 | 0.0704 | -0.404 | 0.363 | 0.329 | -0.0138 (inactive)
11 | CCOC(=O)NN=C1C[C@@H](O)[C@@H](O)[C@@H]2[C@@H]3C(=O)N(C[C@@H]4CCCO4)C(=O)[C@@H]3CC[C@H]12 | 0.34 | -0.161 (inactive) | -0.0057 | -0.15 | -0.144 | 0.19 | 0.299 | 0.31 | 0.245 | 0.111 | 0.57 | 0.317 | 0.43 | 0.835 | 0.308 | 0.342 | -0.311 | 0.293 | 0.0337 | 0.515 (inactive)
